Laboratory results published in PubChem BioAssay (NCATS).
Where “and” joins values, the source holds several entries; their conditions need not be identical. Equal values may be shown once. Results filed as inconclusive are left out. Where a call stands in place of a potency, no number is given. A number with no mark means an inactive call. Calls of active or inactive are those of the source. The call rests on the fitted dose curve; in most records, active means well fitted inhibition curve with a large enough effect; inconclusive means small, poorly fitted or top-dose-only effect; inactive means flat fitted curve, though single readings scatter.

What was measured:
[1] = molecular target: Calcium and integrin-binding protein 1 (Homo sapiens) (UniProt Q99828); assay: Primary qHTS for Identification of Calcium Integrin Binding Protein 1 (CIB1) Competitor (AID 1508620);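 further: GST tagged CIB1 binding a fluorescein labelled alphaIIb integrin peptide tracer; top concentration of the series differs between compounds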
Summary of the method: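 Fluorescence polarization competition: CIB1-GST (1 uM final) preincubated with compound 15 min at room temperature, then FITC-labeled alphaIIb peptide (100 nM final) added for another 15 min. Polarization read at Ex 480/Em 540.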

[2] = Primary qHTS for inhibitors of nuclear receptor binding SET domain protein 2 (NSD2) in an isogenic RCH-ACV NSD2 p.E1099K mutant (9B) (AID 1645876); further: nearly all actives have a fitted effect of over 70% in size; further: potency means the concentration at half of the fitted maximal effect

Sequence of Calcium and integrin-binding protein 1 (Homo sapiens) (Q99828 whole entry, looked up): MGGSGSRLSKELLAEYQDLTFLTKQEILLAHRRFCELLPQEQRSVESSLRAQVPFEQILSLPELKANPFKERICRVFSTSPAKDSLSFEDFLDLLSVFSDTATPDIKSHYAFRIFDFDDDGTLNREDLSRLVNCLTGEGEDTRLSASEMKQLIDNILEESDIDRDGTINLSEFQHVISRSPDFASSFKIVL

SMILES	Potency [1]	Potency [2]	activity change, negative = viability loss [2]	activity change, negative = inhibition [1]
CC(C)=CC/C=C(\C)[C@H]1CC[C@]2(C)[C@@H]1[C@H](O)C[C@@H]1[C@@]3(C)CC[C@H](O)C(C)(C)[C@@H]3[C@@H](O[C@@H]3O[C@H](CO)[C@@H](O)[C@H](O)[C@H]3O)C[C@]12C	inactive	inactive		
CC[C@H]1OC(=O)[C@](C)(F)C(=O)[C@H](C)[C@@H](O[C@@H]2O[C@H](C)C[C@H](N(C)C)[C@H]2O)[C@](C)(OC)C[C@@H](C)C(=O)[C@@H](C)[C@H]2N(CCCCn3cc(-c4cccc(N)c4)nn3)C(=O)O[C@]12C	inactive	20.5 µM (active)		
COC(=O)C12C(=O)C(C)=C(O)C1(C)C(C)=CC1C3(CO)CCC(O)C(C)(C)C3CCC12C (stereo not given)	inactive	inactive		
COc1ccc(CC2C(=O)NC(C)C(=O)N(C)C3Cc4ccc(cc4)Oc4cc(ccc4OC4OC(CO)C(O)C(O)C4O)CC(C(=O)NC(C)C(=O)NC(C)C(=O)N2C)N(C)C3=O)cc1 (stereo not given)	inactive	0.0138 µM (active)		
C=C[C@@H]1[C@H](O[C@@H]2O[C@H](CO)[C@@H](O)[C@H](O)[C@H]2O)OC=C(C(=O)O)[C@H]1CCOC(=O)/C=C/c1ccc(O)c(O)c1	inactive	inactive		
CC1=C(C(=O)OCc2ccccc2)C(c2ccc(-c3ccccc3)cc2)NC(=O)N1CCCCCC(=O)O (stereo not given)	inactive	inactive		
CN=C(N)NCCCCC/C=C(/C)CC(C)C1OC(=O)C(C)C(O)/C=C/C(C)C(O)CC(O)C(C)C(O)CCC(C)C(O)CC2(O)OC(CC(OC(=O)CC(=O)O)CC(O)CC(O)C(C)C(O)/C(C)=C/CCC1C)CC(O)C2O (stereo not given)	inactive	3.88 µM (active)		
CC1=C2C3OC(=O)C(C)C3(O)CCC2(C)CCC1O (stereo not given)	inactive	inactive		
C=C[C@H]1[C@H](O[C@@H]2O[C@H](CO)[C@@H](O)[C@H](O)[C@H]2O)OC=C(C(=O)OC)[C@H]1C[C@@H]1c2cc(O)c(O)cc2CCN1C(C)=O	inactive	inactive		
CC[C@]12C=CCN3CC[C@@]4(c5cc([C@@]6(C(=O)OC)C[C@H]7C[C@@H](C(C)(F)F)CN(Cc8c6[nH]c6ccccc86)C7)c(OC)cc5N(C)[C@H]4[C@@](O)(C(=O)OC)[C@@H]1OC(C)=O)[C@@H]32	inactive	0.139 µM (active)		
C=CCC1=C[C@]2(OC)[C@H](C)[C@@H](c3ccc(O)c(OC)c3)O[C@]2(OC)CC1=O	inactive	inactive		
CCCOC(c1cc2nccc(C(=O)O)c2[nH]1)c1ccccc1Cl (stereo not given)	inactive	inactive		
CC1(C)[C@@H](O)CC[C@]2(C)[C@H]3CC=C4[C@@H]5C[C@](C)(C(=O)O)CC[C@]5(C)CC[C@@]4(C)[C@]3(C)CC[C@@H]12	inactive	inactive		
C[C@@H]1O[C@@H](O[C@H]2[C@@H]3C=CO[C@@H](O[C@@H]4O[C@H](CO)[C@@H](O)[C@H](O)[C@H]4O)[C@@H]3[C@@]3(CO)O[C@@H]23)[C@H](OC(=O)/C=C/c2ccccc2)[C@H](O)[C@H]1O	inactive	inactive		
COC(=O)CC(C)(O)CC(=O)OCc1ccc(O[C@@H]2O[C@H](CO)[C@@H](O)[C@H](O)[C@H]2O)cc1 (stereo not given in full)	inactive	inactive		
CN1CCN(c2ccc(C(=O)Nc3n[nH]c4ccc(Cc5cc(F)cc(F)c5)cc34)c(NC3CCOCC3)c2)CC1	inactive	3.25 µM (active) and 4.68 µM (active) and 6.51 µM (active)		
CC1CCC2(OC1)OC1CC3C4CC=C5CC(O)CC(O[C@@H]6OC[C@@H](O)[C@H](O)[C@H]6O)C5(C)C4CCC3(C)C1(O)C2C (stereo not given in full)	inactive	inactive		
C=CC(C)(O)C(O)CC1C(C)(O)C(O)C(O)C2C(C)(C)CCCC21C (stereo not given)	inactive	inactive		
CC(=O)OC[C@@]12C(=O)C[C@@H](C)[C@]3(C[C@@H](c4ccoc4)O[C@H]3OC(C)=O)[C@H]1CCC[C@]21CO1	inactive	12.6 µM (active)		
CC(C)C[C@H](CC(=O)NO)C(=O)N[C@H](C(=O)N[C@@H](C)C(=O)NCCN)C(C)(C)C	inactive		-8.25% [at 9.23 µM]	
CC1=CC(=O)[C@]2(O[C@@H]3O[C@@H](C)[C@H](O)[C@@H](O)[C@H]3OC(=O)/C=C/c3ccccc3)C=CO[C@@H](O[C@@H]3O[C@H](CO)[C@@H](O)[C@H](O)[C@H]3O)[C@H]12	inactive	inactive		
NCc1c[nH]c(=S)n1[C@@H]1CCc2c(F)cc(F)cc2C1	inactive	inactive		
COc1c2c(c(C)c3c1C(=O)OC3)OC1(C)CC(O)C(C(C)(C)O)C(C)(CCC(=O)O)C1C2 (stereo not given)	inactive	inactive		
C[C@@H]1O[C@@H](O[C@H]2[C@H](O)[C@@H](O)[C@H](OC[C@H]3O[C@@H](OC(=O)[C@]45CCC(C)(C)C[C@H]4C4=CCC6[C@@]7(C)CC[C@H](O[C@@H]8OC[C@H](O)[C@H](O[C@@H]9O[C@H](CO)[C@@H](O)[C@H](O)[C@H]9O)[C@H]8O)[C@@](C)(CO)C7CC[C@@]6(C)[C@]4(C)CC5)[C@H](O)[C@@H](O)[C@@H]3O)O[C@@H]2CO)[C@H](O)[C@H](O)[C@H]1O (stereo not given in full)			0.607% [at 9.23 µM]	1.27% [at 12.4 µM]
COC(=O)c1ccccc1O[C@@H]1O[C@H](CO)[C@@H](O)[C@H](O)[C@H]1O[C@@H]1O[C@@H](C)[C@H](O)[C@@H](O)[C@H]1O	inactive	inactive		
CC/C=C\CCO[C@@H]1O[C@H](CO[C@@H]2OC[C@H](O)[C@H](O)[C@H]2O)[C@@H](O)[C@H](O)[C@H]1O	inactive	inactive		
CCOc1ccc(S(=O)(=O)n2c(C)nc3ccccc32)cc1	inactive	8.93 µM (active)		
CC1=C2C(O)C(=O)OC(c3ccoc3)C2(C)CCC1O (stereo not given)	inactive	inactive		
C/C=C(\C)C(=O)OCC1OC(OC2OC(COC(=O)/C(C)=C/C)C(OC3OC(CO)C(OC(=O)/C(C)=C/C)C(OC(=O)/C(C)=C/C)C3O)C(O)C2O)C(O)C(O)C1OC1OC(CO)C(OC(=O)/C(C)=C/C)C(OC(=O)/C(C)=C/C)C1O (stereo not given)	inactive		-4.2% [at 9.23 µM]	
CC(=O)OCC1(O)CCC2C(COC3OC(CO)C(O)C(O)C3OC(=O)/C=C/c3ccc(O)cc3)=COC(OC(=O)CC(C)C)C21 (stereo not given)	inactive	inactive		
